The nature of assay [1]: TOX21_p53_BLA_p2_viability: Viability Assessment in the Tox21 HCT-116 p53 Agonism Beta-lactamase Assay, Phase 2 (AID 2283591).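 Also: compound exposure lasted 16 h at 37 °C; actives lower the ATP signal meaning cytotoxicity.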 Put shortly:
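HCT-116 p53-bla cells (4000/well) rested 5 h at 37C, then received compounds in DMSO (217-fold dilution) for 16 h at 37C, 5% CO2. After the CCF4 read, CellTiter-Glo was added; ATP luminescence was read after 30 min at room temperature.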

Assay [2] addresses Cellular tumor antigen p53 (Homo sapiens) (UniProt P04637). As to the kind of experiment: TOX21_p53_BLA_p2_ratio: Tox21 HCT-116 p53 Agonism Beta-lactamase Assay, Ratio, Phase 2 (AID 2283592). Put shortly: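 Cleaved-to-uncleaved substrate ratio (460 vs 530 nm) measured in HCT116 cells with an inducible beta-lactamase reporter linked to p53 activity. Compounds incubated 16 h at 37C before 2 h room-temperature CCF4-AM loading.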

Assay [3] can be described thus: TOX21_p53_BLA_p3_viability: Viability Assessment in the Tox21 HCT-116 p53 Agonism Beta-lactamase Assay, Phase 3 (AID 2283593).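 Also: cells exposed to compound for 16 h before reading.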 Put shortly:
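HCT-116 cells (4000/well) rested 5 h at 37C, then got DMSO compounds by pin tool (217-fold dilution) for 16 h at 37C, 5% CO2. After the bla read, CellTiter-Glo was added and luminescence read at 30 min, room temperature.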

The target of assay [4] is Cellular tumor antigen p53 (Homo sapiens) (UniProt P04637). Description: TOX21_p53_BLA_p3_ratio: Tox21 HCT-116 p53 Agonism Beta-lactamase Assay, Ratio, Phase 3 (AID 2283596). In short, it runs like this: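 Cells were seeded at 4000/well, rested 5 h at 37C, then dosed with DMSO compound solutions (217-fold dilution) for 16 h. CCF4-AM substrate was loaded for 2 h at room temperature, and the 460/530 nm emission ratio was fitted for gain of signal versus DMSO.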
Cellular tumor antigen p53 (Homo sapiens), sequence (P04637 whole entry, looked up): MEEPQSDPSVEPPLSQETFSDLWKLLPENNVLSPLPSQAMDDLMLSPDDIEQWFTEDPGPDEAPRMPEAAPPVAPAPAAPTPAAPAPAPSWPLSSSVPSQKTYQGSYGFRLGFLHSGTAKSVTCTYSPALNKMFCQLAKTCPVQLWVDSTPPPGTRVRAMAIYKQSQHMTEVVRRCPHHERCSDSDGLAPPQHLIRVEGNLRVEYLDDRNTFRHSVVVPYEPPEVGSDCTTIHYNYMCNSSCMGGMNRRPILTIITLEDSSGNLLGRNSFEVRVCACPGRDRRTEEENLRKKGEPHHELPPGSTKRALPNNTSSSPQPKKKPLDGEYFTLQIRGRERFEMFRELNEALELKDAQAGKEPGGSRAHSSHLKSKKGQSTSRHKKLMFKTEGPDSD

A short description of assay [5]: TOX21_p53_BLA_p4_viability: Viability Assessment in the Tox21 HCT-116 p53 Agonism Beta-lactamase Assay, Phase 4 (AID 2283597).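 Also: hits lower the luminescence signal meaning cytotoxicity.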 In short, it runs like this: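 Viability is taken as cellular ATP: after 16 h compound exposure of HCT116 cells and a 2 h room-temperature CCF4-AM substrate step, CellTiter-Glo reagent is added and luminescence is measured 30 min later.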

For assay [6], the target named is Cellular tumor antigen p53 (Homo sapiens) (UniProt P04637). Description: TOX21_p53_BLA_p5_ratio: Tox21 HCT-116 p53 Agonism Beta-lactamase Assay, Ratio, Phase 5 (AID 2283599). Put shortly: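 HCT-116 cells carrying a p53-inducible beta-lactamase reporter were seeded at 4000 cells/well and dosed after 5 h with compound in DMSO (217-fold dilution). After 16 h at 37C, CCF4-AM substrate was added for 2 h, and the 460/530 nm emission ratio was scored as gain-of-signal versus DMSO.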

Assay [7] is described as follows: TOX21_p53_BLA_p5_viability: Viability Assessment in the Tox21 HCT-116 p53 Agonism Beta-lactamase Assay, Phase 5 (AID 2283600). In short, it runs like this:
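Viability is taken from cellular ATP content, measured by luciferase luminescence in the same wells after the beta-lactamase ratio read. Cells are seeded at 4000 per well and exposed to DMSO-dissolved compounds, diluted 217-fold, for 16 h.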

Assay [8] addresses Cellular tumor antigen p53 (Homo sapiens) (UniProt P04637). As to the kind of experiment: TOX21_p53_BLA_p4_ratio: Tox21 HCT-116 p53 Agonism Beta-lactamase Assay, Ratio, Phase 4 (AID 2283601). In short, it runs like this:
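HCT116 cells carrying an inducible beta-lactamase reporter were plated at 4000 cells/well, rested 5 h, then exposed to compounds in DMSO (217-fold dilution) for 16 h at 37C. CCF4-AM substrate was loaded 2 h at room temperature; 460/530 nm emission ratio scored gain-of-signal versus DMSO.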

Results filed as inconclusive are left out. Activity calls are given as the source filed them. The calls were made as follows: active = hit-call score of the fitted dose curve at least 0.9, where 1 is the maximum; inconclusive = response in the unintended direction; inactive = score below 0.9. Where a SMILES comes first, the peptide text is derived from it. [ ]: non-standard residue; d: D form. Orn = NCCC[C@H](N)C(=O)O

The AC50 is the concentration giving half of the maximal activity seen.

As for `C=COCC1CCC(CO)CC1` (stereo not drawn), the result in assay [1], in assay [2], in assay [3], in assay [4], in assay [5] and in assay [6] was inactive. The compound was called inactive in assay [7] and in assay [8].
In the case of `O[C@@H](c1cc(C(F)(F)F)nc2c(C(F)(F)F)cccc12)[C@H]1CCCCN1`, the AC50 in assay [1] was 32.7 µM (active); in assay [2], 28.9 µM (active); in assay [3], 34 µM (active); in assay [4], 43.6 µM (active); in assay [5], 24.6 µM (active); in assay [6] it was 42.9 µM (active). Further, the AC50 in assay [7] is 22 µM (active); in assay [8], 39.6 µM (active).
On to `CCC(C)Nc1ccc(NC(C)CC)cc1` (stereo not drawn), for which the AC50 in assay [1] was 15.1 µM (active); in assay [3], 22.4 µM (active); in assay [4] it was 46.8 µM (active); in assay [5] it was 19.2 µM (active); in assay [7], 30.1 µM (active). Further, the result in assay [2], in assay [6] and in assay [8] was inactive.
Turning to `CC(O)COC(C)(C)C` (stereo not drawn), the call in assay [1], in assay [2], in assay [3], in assay [4], in assay [5] and in assay [6] was inactive. The outcome in assay [7] and in assay [8] was inactive.
In the case of `CCOC(CN1CCN(CC(C)C(=O)c2ccccc2)CC1)c1ccccc1` (stereo not drawn), the result in assay [1], in assay [2], in assay [3], in assay [4], in assay [5] and in assay [6] was inactive. In addition, the result in assay [7] and in assay [8] was inactive.
Turning to `O=[N+]([O-])c1c(Cl)cccc1-c1c[nH]cc1Cl`, the result in assay [1], in assay [2], in assay [6], in assay [7] and in assay [8] was inactive. Besides, the AC50 in assay [3] was 37.2 µM (active); in assay [4], 23.6 µM (active); in assay [5] it was 36.3 µM (active).
For the compound `C=C(Nc1ccc(OCC)cc1)Nc1ccc(OCC)cc1`, the result in assay [1], in assay [2], in assay [3], in assay [4], in assay [5] and in assay [6] was inactive. The call in assay [7] and in assay [8] was inactive.
Take `CC(C)C[C@@H]1NC(=O)[C@H](CCCN)NC(=O)[C@H](C(C)C)NC(=O)[C@@H]2CCCN2C(=O)[C@@H](Cc2ccccc2)NC(=O)[C@H](CC(C)C)NC(=O)[C@H](CCCN)NC(=O)[C@H](C(C)C)NC(=O)[C@@H]2CCCN2C(=O)[C@@H](Cc2ccccc2)NC1=O` (cyclo(V[Orn]L[dF]PV[Orn]L[dF]P)): the AC50 was 8.09 µM (active) in assay [1]; 5.88 µM (active) in assay [3]; 5.84 µM (active) in assay [5]; 4.51 µM (active) in assay [7]; 2.35 µM (active) in assay [8]. The result in assay [2], in assay [4] and in assay [6] was inactive.
With `C#C[C@]1(O)CC[C@H]2[C@@H]3[C@H](C)CC4=C(CCC(=O)C4)[C@H]3CC[C@@]21C`, the compound was called inactive in assay [1], in assay [2], in assay [3], in assay [4], in assay [5] and in assay [6]. Moreover, the compound was classed as inactive in assay [7] and in assay [8].
Regarding `Nc1c(N=Nc2ccc(-c3ccc(N=Nc4cc(S(=O)(=O)O)c5ccccc5c4N)cc3)cc2)cc(S(=O)(=O)O)c2ccccc12`, the result in assay [1], in assay [2], in assay [3], in assay [4], in assay [5] and in assay [6] was inactive. Besides, the call in assay [7] and in assay [8] was inactive.
In the case of `CCOc1ccccc1O[C@H](c1ccccc1)[C@H]1CNCCO1`, the outcome in assay [1], in assay [2], in assay [3], in assay [4], in assay [5] and in assay [6] was inactive. The result in assay [7] and in assay [8] was inactive.
Take `COc1cc(C(=O)OCCCN2CCCN(CCCOC(=O)c3cc(OC)c(OC)c(OC)c3)CC2)cc(OC)c1OC`: the compound was classed as inactive in assay [1], in assay [2], in assay [3], in assay [4], in assay [5] and in assay [6]. In addition, the result in assay [7] and in assay [8] was inactive.
As to `CC(=C(CCO)SSC(CCO)=C(C)N(C=O)Cc1cnc(C)nc1N)N(C=O)Cc1cnc(C)nc1N`, the outcome in assay [1], in assay [2], in assay [3], in assay [4], in assay [5] and in assay [6] was inactive. The compound was classed as inactive in assay [7] and in assay [8].
`COc1c(C)c2c(c(O)c1C/C=C(\C)CCC(=O)OCCN1CCOCC1)C(=O)OC2`: the call in assay [1], in assay [3] and in assay [7] was inactive. Also, the AC50 in assay [2] was 0.139 µM (active); in assay [4], 0.164 µM (active); in assay [5], 0.805 µM (active); in assay [6], 0.183 µM (active); in assay [8], 0.194 µM (active).
As for `CSc1nc2cc(Oc3cccc(Cl)c3Cl)c(Cl)cc2[nH]1`, the AC50 in assay [1] was 14.5 µM (active); in assay [2] it was 33.3 µM (active); in assay [3], 22.6 µM (active); in assay [4], 33.9 µM (active); in assay [5], 33.2 µM (active); in assay [8], 20.5 µM (active). Further, the result in assay [6] and in assay [7] was inactive.
Consider `COc1ccc(CN2CCN(C(c3ccc(F)cc3)c3ccc(F)cc3)CC2)c(OC)c1OC`, for which the AC50 in assay [1], in assay [3] and in assay [5] was 23 µM (active) throughout. Also, the outcome in assay [2], in assay [4], in assay [6], in assay [7] and in assay [8] was inactive.
For the compound `CC1CCCO1` (stereo not drawn), the result in assay [1], in assay [2], in assay [3], in assay [4], in assay [5] and in assay [7] was inactive. In addition, the result in assay [8] was inactive. In addition, the AC50 in assay [6] was 85.2 µM (active).
As to `CCC(=O)O[C@]1(C(=O)SCF)[C@H](C)C[C@H]2[C@@H]3C[C@H](F)C4=CC(=O)C=C[C@]4(C)[C@@]3(F)[C@@H](O)C[C@@]21C`, the compound was called inactive in assay [1], in assay [2], in assay [3], in assay [4], in assay [5] and in assay [6]. For the same compound, the compound was classed as inactive in assay [7] and in assay [8].
On to `CC[C@@]1([C@@H]2O[C@@H]([C@H]3O[C@@](O)(CO)[C@H](C)C[C@@H]3C)C[C@@H]2C)CC[C@H]([C@]2(C)CC[C@]3(C[C@H](O)[C@@H](C)[C@@H]([C@@H](C)[C@@H](OC)[C@H](C)C(=O)O)O3)O2)O1` (stereo in doubt), for which the compound was called inactive in assay [1], in assay [2], in assay [3], in assay [4], in assay [5] and in assay [6]. The compound was classed as inactive in assay [7] and in assay [8].
In the case of `Cc1ccccn1`, the call in assay [1], in assay [2], in assay [3], in assay [4], in assay [5] and in assay [6] was inactive. Further, the call in assay [7] and in assay [8] was inactive.
For the compound `CC1=CC(C)(C)Nc2ccccc21`, the outcome in assay [1], in assay [2], in assay [3], in assay [4], in assay [5] and in assay [6] was inactive. Also, the compound was called inactive in assay [7] and in assay [8].

Values taken from PubChem BioAssay (EPA / NIEHS).
